Measurements published in PubChem BioAssay.
Activity calls are given as the source filed them.

Key:
Albumin (Bos taurus) = Albumin (Bos taurus) (UniProt P02769); assay: compounds binding labelled BSA control protein – biochemical, small-molecule microarray, Alexa647 label, 635/667 nm fluorescence, artefact control for SMM control protein annotation, profiling panel (AID 1118); conditions: BSA-A647 binding, fluorescence 635 nm, higher = more signal;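 further: score merges 667 nm emission intensity and signal-to-noise per printed compound spot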
Chain of Albumin (Bos taurus) (P02769 whole entry, looked up): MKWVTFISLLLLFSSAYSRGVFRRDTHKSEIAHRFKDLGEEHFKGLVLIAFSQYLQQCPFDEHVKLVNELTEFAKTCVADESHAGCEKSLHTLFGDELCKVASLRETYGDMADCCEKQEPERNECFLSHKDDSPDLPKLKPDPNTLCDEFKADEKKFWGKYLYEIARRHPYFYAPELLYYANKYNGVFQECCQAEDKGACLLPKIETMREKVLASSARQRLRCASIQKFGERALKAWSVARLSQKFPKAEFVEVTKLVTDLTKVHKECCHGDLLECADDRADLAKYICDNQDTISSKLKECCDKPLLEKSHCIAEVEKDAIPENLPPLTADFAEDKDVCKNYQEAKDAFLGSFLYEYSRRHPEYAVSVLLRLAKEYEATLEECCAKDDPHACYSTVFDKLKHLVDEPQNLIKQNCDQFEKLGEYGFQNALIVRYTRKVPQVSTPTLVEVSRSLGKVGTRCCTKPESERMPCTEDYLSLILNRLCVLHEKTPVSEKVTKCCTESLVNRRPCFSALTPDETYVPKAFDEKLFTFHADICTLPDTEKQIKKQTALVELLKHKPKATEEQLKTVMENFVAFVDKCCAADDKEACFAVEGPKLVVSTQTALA

[1] = probe aXIP binding to arrayed compounds – biochemical, NeuroSMM set, 635/667 nm fluorescence, primary screen (AID 1119); conditions: small-molecule microarray, higher = more signal, called active from +8 up or from −8 down;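 further: probe is the protein aXip251-270 applied at 1 µg/mL to compound-printed slides; binding of probe to printed compounds measured as 667 nm fluorescence plus signal to noise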
[2] = probe aNOTCH3 binding on compound microarray – biochemical, small-molecule microarray, 635/667 nm fluorescence, primary screen (AID 1120); conditions: higher = more signal;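 further: probe is a biotin-tagged antibody raised against NOTCH3 rather than NOTCH3 protein; score merges spot fluorescence near 667 nm with spot signal to noise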
[3] = probe aNOTCH2 binding on compound microarray – biochemical, small-molecule microarray, 635/667 nm fluorescence, primary screen (AID 1121); conditions: higher = more signal;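 further: score merges feature fluorescence read at 667 nm with its signal to noise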
[4] = target: Carbonic anhydrase 2 (Homo sapiens) (UniProt P00918); assay: compounds binding carbonic anhydrase 2 – biochemical, small-molecule microarray, Alexa647-labelled CAII, profiling panel (AID 1122); conditions: CAII-A647 binding fluorescence, higher = more signal
[5] = COS7 lysate on small-molecule microarray, probe aHis, 635 nm (AID 1123); conditions: COS7 cell lysate, fluorescence, higher = more signal;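 further: z-score combines 667nm fluorescence intensity with signal-to-noise per printed compound spot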
[6] = probe aLAP1 signal on lysate-treated microarray – cell lysate, small-molecule microarray, COS7 lysate, primary screen (AID 1124); conditions: probe aLAP1, fluorescence, higher = more signal;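 further: lysate comes from COS7 cells expressing LAP1 and is applied at 0.3 µg/mL; score merges spot fluorescence near 667 nm with signal-to-noise over triplicate slides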
Sam68 (KHDRBS1) = assay: compounds binding KHDRBS1 protein – biochemical, small-molecule microarray, 635 nm fluorescence, primary screen (AID 1125); conditions: higher = more signal;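 further: score merges 667 nm channel intensity with signal to noise over triplicate slides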
[7] = tested on: Chordin-like protein 2 (CHRDL2); assay: compounds binding chordin-like 2 – biochemical, small-molecule microarray, 635 nm fluorescence, primary screen (AID 1126); conditions: fluorescence 635 nm, higher = more signal;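 further: printed compound slides probed with Chrdl2 protein at 4 µg/mL for 1 h at 4 C; score merges 667 nm emission intensity with signal to noise over three replicate slides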
[8] = target: Concanavalin-A (Canavalia ensiformis) (UniProt P02866); assay: compounds binding concanavalin A lectin – biochemical, small-molecule microarray, Alexa647 label, 635 nm, artefact control for SMM control protein annotation, primary screen (AID 1127); conditions: ConA-A647 binding fluorescence, higher = more signal;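 further: z combines 667 nm emission intensity with signal-to-noise across three replicate slides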
Chain of Concanavalin-A (Canavalia ensiformis) (P02866 whole entry, looked up): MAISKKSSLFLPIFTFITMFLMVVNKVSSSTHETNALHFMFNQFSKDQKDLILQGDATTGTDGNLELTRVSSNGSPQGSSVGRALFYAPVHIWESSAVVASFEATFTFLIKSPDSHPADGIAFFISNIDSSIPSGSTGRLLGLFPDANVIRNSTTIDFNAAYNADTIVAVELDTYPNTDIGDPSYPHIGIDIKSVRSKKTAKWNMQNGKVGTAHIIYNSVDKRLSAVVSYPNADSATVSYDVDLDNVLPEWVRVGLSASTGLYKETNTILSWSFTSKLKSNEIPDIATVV

Structure (SMILES)	composite z-score (Albumin (Bos taurus))	composite Z-score [1]	composite z-score [2]	composite z-score [3]	composite z-score [4]	composite z-score [5]	composite z-score [6]	composite z-score (Sam68 (KHDRBS1))	composite z-score [7]	composite z-score [8]
C=C(C(=O)CC[C@H](OC(=O)c1cccnc1)c1ccc(CO)o1)C(C)C	0.0812	0.674 (inactive)	0.0596	-0.0633	0.655	0.403	0.309	0.839	0.302	0.645
CC(C)C(O)C1C=CC2C(=O)N(C)C(=O)C2N1Nc1ccccc1 (stereo not given)	1.04	0.469 (inactive)	0.585	0.45	0.812	1.86	1.01	1.12	0.164	0.871
CC(C)C(O)C1C=CC2C(=O)N(C)C(=O)C2N1N(c1ccccc1)c1ccccc1 (stereo not given)	0.736	0.491 (inactive)	-0.047	-0.0482	0.697	0.986	-0.37	-0.797	-1.17	-0.847
C=C(CCCC)C(=O)CC[C@@H](OC(=O)c1ccccc1-c1ccccc1C(=O)O)c1cccc(OCCO)c1	-0.658	-0.263 (inactive)	-0.15	-0.154	0.728	0.361	0.742	0.986	1.22	-0.5
C=C(CCCC)/C(=C/C[C@@H](OC(=O)c1ccncc1)c1cccc(OCCO)c1)c1cnc2ccccc2c1	0.413	0.815 (inactive)	0.272	-0.0495	0.893	1.04	0.327	1.16	1.54	1.1
COc1ccc([Si](C)(C)[C@H]2[C@H](CCn3cc([C@H](O)c4ccccc4)nn3)O[C@@]3(C(=O)N(Cc4ccc(N5CCC5=O)cc4)c4ccccc43)[C@@H]2C)cc1	0.0383	-0.128 (inactive)	-0.0647	-0.167	0.0133	0.418	0.142	0.654	0.786	0.672
CC(C)CN1C(=O)[C@@]2(c3ccc([N+](=O)[O-])cc3)CC(=O)N(CC34CC5CC(CC(C5)C3)C4)[C@@H]2c2ccc(CO)cc21	0.291	-0.585 (inactive)	-0.0016	-0.189	0.411	0.0815	-0.0349	-0.772	-1.52	0.436
O=C1O[C@@H](c2ccccc2)[C@@H](c2ccccc2)N2[C@@H](c3ccccc3OCCO)[C@]3(C(=O)Nc4ccc(C#CCCO)cc43)[C@@H](C(=O)Nc3nc4ccccc4s3)[C@H]12	0.792	0.229 (inactive)	0.302	0.0203	0.428	1.28	1.33	1.31	0.529	1.14
O=C1O[C@@H](c2ccccc2)[C@@H](c2ccccc2)N2[C@@H](c3ccccc3OCCO)[C@]3(C(=O)Nc4ccc(C#CCCO)cc43)[C@@H](C(=O)N3CCN(c4ncccn4)CC3)[C@H]12	0.717	1.37 (inactive)	0.0208	-0.0811	0.298	2.09	0.176	1.19	0.0179	1.12
C[C@]1(C(=O)NCCN2CCOCC2)c2ccccc2C(=O)N(Cc2ccc(OC(F)(F)F)cc2)[C@H]1c1ccc(CO)cc1	0.723	0.456 (inactive)	-0.154	-0.0966	0.627	2.43	0.345	0.217	-1.15	0.392
CC(C)(C)OC(=O)CC[C@@]1(C(=O)O)N=C(c2ccc(OCCCO)cc2)O[C@@H]1c1ccccc1	0.273	-0.204 (inactive)	-0.1	-0.0037	0.824	1.98	-0.021	0.721	-0.811	0.335
CCCCC(CC)C(O)C1C=CC2C(=O)N(c3ccccc3)C(=O)C2N1Nc1ccc([N+](=O)[O-])cc1 (stereo not given)	0.985	-0.189 (inactive)	0.44	-0.161	0.652	1.86	0.914	1.31	0.0772	1.18
CC(C)CNC(=O)[C@@]1(c2ccc([N+](=O)[O-])cc2)CC(=O)N(C2CCCCC2)[C@@H]1c1ccc(CO)cc1I	0.441	0.0911 (inactive)	-0.0598	-0.0761	0.469	1.86	0.15	0.754	-0.662	0.282
C=C(C(=O)CC[C@H](OC(C)=O)c1cccc(OCCO)c1)C(C)C	-0.757	0.562 (inactive)	-0.135	-0.148	-0.382	0.409	-0.326	-0.0177	-1.23	-1.21
COc1ccc(C(O)C2C=CC3C(=O)N(c4ccccc4)C(=O)C3N2Nc2ccc(C#N)cc2)c2ccccc12 (stereo not given)	1.07	1.3 (inactive)	0.0248	0.0847	0.734	2.48	0.537	1.28	-0.32	1.22
CC(C)(C)OC(=O)CC[C@]1(C(=O)O)N=C(c2ccc(OCCCO)cc2)O[C@H]1c1ccccc1CN=[N+]=[N-]	0.472	-0.209 (inactive)	0.0165	0.0264	0.917	0.811	0.383	0.0075	-0.237	-0.192
CC(C)(C)OC(=O)CC[C@]1(C(=O)N2CCOCC2)N=C(c2ccc(OCCCO)cc2)O[C@H]1c1ccccc1	0.969	-0.131 (inactive)	0.116	-0.17	0.834	2.75	0.135	1.02	-0.267	0.838
